Several values for one entry are separate records, joined by “and”; a condition that tells them apart may be missing. Equal entries are not always repeated. Unmarked numbers belong to inactive results. Inconclusive results are not listed. Activity calls are given as the source filed them. Unless noted, the call rests on the fitted dose curve; in most records, active means well fitted curve in the direction sought with a large enough effect; inconclusive means small, poorly fitted or top-dose-only effect, or another doubt; inactive means no such curve, though single readings can be large; an effect the other way counts as inactive or inconclusive. Numbered stars: 1 amine (or outer) side, 2 acyl side, 3 side chain; on linkers, the order of the positions; unused ones are H or OH. Bridge positions count the residues as written; N and C are the ends. Square brackets hold non-standard residues; d marks the D form. Peptide text beside a SMILES is read from it. I, II: the chains in the order shown. Actinocin(9to1) = Cc1c2oc3c(C)ccc(C(=O)[*:1])c3nc-2c(C(=O)[*:2])c(N)c1=O; NMeV = CN[C@H](C(=O)O)C(C)C; Sar = CNCC(=O)O Where only a bound is given, the exact number is not on record here.

Experiment [1] in a line: AP1 Signaling Pathway (AID 357; active means well fitted curve in either direction with a large enough effect, not every such curve was filed as active;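 further: ME-180 reporter cells stimulated with EGF at its EC50 level; on the % scale 0 is the no-effect control and ±100 the full control effect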). The conditions noted are these: ME-180 AP-1-bla reporter, EGF-induced, beta-lactamase ratio, 5 h; at 17.2 µM (top of the series). Summed up:
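First, ME-180 AP-1-bla cells were cultured overnight at 37 °C in low-serum Opti-MEM. Next, titrated compounds with EC50 EGF were incubated 5 hours. Finally, CCF4 was added for 2.5 hours and the 460/530 nm ratio recorded.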

Experiment [2] is described as follows: Stat Signaling Pathway (AID 446; active means well fitted curve in either direction with a large enough effect, not every such curve was filed as active;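 further: ME-180 cervical cancer cells given 40 pM IL-6 alongside compound; SIE-controlled beta-lactamase reporter measured as 460/530 nm FRET emission ratio; on the % scale 0 is the no-effect control and ±100 the full control effect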). The following applies: ME-180 (cervical carcinoma) SIE beta-lactamase reporter, IL-6 stimulated, 5 h. In a few lines: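 Overnight-plated ME-180 cells bearing a STAT Inducible Element beta-lactamase reporter; 5 h co-exposure to compound and 40 pM IL-6; values normalized to 300 pM IL-6 and 125 nM JAK inhibitor controls.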
Experiment [3] addresses Mitogen-activated protein kinase 10 (Mus musculus) (UniProt Q61831). The experiment can be described thus: JNK3 AlphaScreen Assay (AID 530; active means well fitted curve in either direction with a large enough effect, not every such curve was filed as active;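 further: kinase came from lysate of stimulated human HepG2 cells; signal reports phosphorylation of biotinylated GST-cJun 1-79 at Ser73 with 10 µM ATP; on the % scale 0 is the no-effect control and ±100 the full control effect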). The conditions noted are these: JNK3 lysate, c-Jun phosphorylation; series mostly up to 25.6 µM. Summed up: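 qHTS titrations with 15 min compound pre-incubation before adding ATP (10 uM final). Read-out: AlphaScreen of Ser73-phosphorylated biotin-GST-cJun using HepG2 lysate JNK3 activated by IL-1β and TNFα.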

Experiment [4] deals with Glucocorticoid receptor (Homo sapiens) (UniProt P04150). The experiment can be described thus: GR-GFP Redistribution (AID 450;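 active means compounds whose dose series gives a full or clear partial fitted curve of increased nuclear translocation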; further: potency means the concentration at half of the fitted maximal effect). The conditions noted are these: U2OS GR-GFP nuclear translocation, laser cytometry, 2 h.
Experiment [5] is described as follows: Cell Viability - MRC5 (AID 434; calls by dose curve;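 further: potency means the concentration at half of the fitted maximal effect; potency reflects cytotoxicity seen as loss of intracellular ATP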). The conditions noted are these: MRC5 lung fibroblast viability, qHTS. Summed up:
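AC50 values come from Hill-equation fits of intracellular ATP loss, measured by CellTiter-Glo luminescence. Normal lung fibroblasts (MRC5) had 40 hr compound treatment at 37 C, normalized between DMSO and 100 uM tamoxifen.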
(In general: qHTS replaces the single test concentration by a dilution series.)

Experiment [6] in a line: Cell Viability - SK-N-SH (AID 435; calls by dose curve;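 further: potency means the concentration at half of the fitted maximal effect; compound exposure lasted 40 h at 37 °C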). The conditions noted are these: SK-N-SH neuroblastoma cell viability qHTS. In a few lines:
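SK-N-SH neuroblastoma cells (1500/well) treated 40 h at 37 °C in complete medium; viability read as cellular ATP by CellTiter-Glo luminescence. Normalized to DMSO and 100 uM tamoxifen; AC50 from Hill fits of qHTS concentration-response.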

Experiment [7] can be described thus: Cell Viability - N2a (AID 540). Further: nearly all actives have a fitted effect of over 45% in size. Further: potency means the concentration at half of the fitted maximal effect.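 On activity change, negative = cytotoxicity: plate controls were DMSO alone for no effect and tamoxifen control for full effect.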 The following applies: N2a mouse neuroblastoma cell viability; activity change, negative = cytotoxicity: at 92.2 µM (top of the series). In a few lines: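 Cytotoxicity was scored as loss of cellular ATP in N2a cells, a mouse neuroblastoma line. Compounds are applied in a qHTS concentration series for 40 hr at 37 °C.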
Experiment [8] can be described thus: Cell Viability - NIH 3T3 (AID 541). Further: nearly all actives have a fitted effect of over 25% in size. Further: potency means the concentration at half of the fitted maximal effect.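 On activity change, negative = cytotoxicity: plate controls were DMSO alone for no effect and tamoxifen positive control for full effect.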 The following applies: NIH 3T3 cell viability, qHTS; activity change, negative = cytotoxicity: at 92.2 µM (top of the series). In a few lines: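 Cells seeded at 1000/well, rested 5 hr at 37 °C, then dosed and incubated 40 hr at 37 °C. CellTiter-Glo added, 20 min room temperature, luminescence read. AC50 by Hill fit.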
The nature of experiment [9]: Cell Viability - HUV-EC-C (AID 542). Further: nearly all actives have a fitted effect of over 35% in size. Further: potency means the concentration at half of the fitted maximal effect. The conditions noted are these: HUV-EC-C endothelial cell viability, qHTS; series mostly up to 92.2 µM. In a few lines: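 Cells were seeded at 1000 per well and incubated 5 hr at 37 °C before compound addition. After 40 hr at 37 °C, CellTiter-Glo reagent was added for 20 min and luminescence read. AC50 values came from Hill-equation modelling.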

Experiment [10] can be described thus: Cell Viability - H-4-II-E (AID 543). Further: nearly all actives have a fitted effect of over 35% in size. Further: potency means the concentration at half of the fitted maximal effect. The following applies: H-4-II-E rat hepatoma viability; series mostly up to 92.2 µM. Summed up:
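Cells seeded at 1500 per well and rested 5 hr; compounds added; 40 hr incubation at 37 °C; CellTiter-Glo added, 20 min at room temperature; luminescence read. Hill-equation fits gave AC50.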

Experiment [11] in a line: Cell Viability - SH-SY5Y (AID 544). Further: nearly all actives have a fitted effect of over 55% in size. Further: potency means the concentration at half of the fitted maximal effect.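 On viability change, negative = cytotoxic: 0% = DMSO alone and -100% = 100 µM tamoxifen.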 The conditions noted are these: SH-SY5Y neuroblastoma cell viability; viability change, negative = cytotoxic: at 92.2 µM (top of the series). Summed up: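 Cells were plated at 1500 per well and allowed 5 hr at 37 °C. Compounds were added across a concentration range and incubated 40 hr at 37 °C. CellTiter-Glo was added for 20 min at room temperature before luminescence reading.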

Experiment [12] in a line: Cell Viability - BJ (AID 421; calls by dose curve;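 further: potency means the concentration at half of the fitted maximal effect; cells exposed to compound for 40 hours at 37 °C before readout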). The conditions noted are these: BJ fibroblast viability, qHTS. Summed up: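 Quantitative HTS: ATP depletion in BJ cells after 40 hr compound exposure in complete culture medium, detected with CellTiter-Glo; AC50 from standard Hill fits.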
The nature of experiment [13]: Cell Viability - Jurkat (AID 426;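 active means dose-dependent loss of cell ATP signal giving a full or clear fitted curve, ranked by lower potency value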; further: potency means the concentration at half of the fitted maximal effect). The following applies: qHTS. Summed up: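 Cells of the human T-cell leukemia line Jurkat (E6-1) are seeded at 5000 per well, treated with compound across a concentration range for 40 hours at 37 °C, then lysed with CellTiter-Glo; luminescence reports ATP.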
Experiment [14] can be described thus: Cell Viability - Hek293 (AID 427;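 active means compounds whose dose-response curve shows a full or clear partial loss of cell viability, called from curve shape rather than a numeric limit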;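 further: potency means the concentration at half of the fitted maximal effect; cells exposed to compound for 40 hours at 37 °C before reading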). The conditions noted are these: qHTS. Summed up: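 AC50 values derive from Hill-modelled concentration-response of ATP-based luminescence, normalized between DMSO-only and 100 uM tamoxifen controls. Cells were exposed in complete culture medium for 40 hr at 37 °C before detection.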
The nature of experiment [15]: Cell Viability - HepG2 (AID 433; calls by dose curve;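 further: potency means the concentration at half of the fitted maximal effect; potency for ATP loss meaning cytotoxicity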). The following applies: qHTS. In a few lines:
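HepG2 cells, 1500 per well, treated 40 hr at 37 °C in complete medium; viability from intracellular ATP by CellTiter-Glo luminescence. Normalized to DMSO and 100 uM tamoxifen; AC50 from Hill fit of qHTS concentration-response.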

Experiment [16] in a line: Cell Viability - Renal Proximal Tubule (AID 545). Further: nearly all actives have a fitted effect of over 40% in size. Further: potency means the concentration at half of the fitted maximal effect.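 On activity change, negative = cytotoxicity: 0% = DMSO only and -100% = 100 µM tamoxifen.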 The conditions noted are these: renal proximal tubule cells viability, primary cells of rat origin; activity change, negative = cytotoxicity: at 91.7 µM (top of the series). Summed up:
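Rat renal proximal tubule primary cells, 1000/well, exposed to compounds for 40 hr at 37 °C in complete medium; cellular ATP read by CellTiter-Glo luminescence. AC50 from concentration-response fitted with standard Hill equation.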

Experiment [17] concerns the target Cytochrome P450 1A2 (Homo sapiens) (UniProt P05177). The experiment can be described thus: p450-cyp1a2 (AID 410; calls by dose curve;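 further: -100% = full effect of reference inhibitor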). The conditions noted are these: recombinant CYP1A2, luciferin-ME demethylation, luminescence; series mostly up to 25.6 µM. Summed up:
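O-Demethylation of luciferin 6' methyl ether by human CYP1A2 is monitored as luciferase luminescence. Substrate sits at Km (100uM); enzyme is 20nM. Values are scaled to 57 uM furafylline as maximal inhibition.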

Experiment [18] is described as follows: NFAT Signaling Pathway (AID 444; active means well fitted curve in either direction with a large enough effect, not every such curve was filed as active;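 further: carbachol stimulus at about its EC50 of 1 µM final; on the % scale 0 is the no-effect control and ±100 the full control effect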). The following applies: Jurkat NFAT-bla M1, carbachol, beta-lactamase ratio, 5 h; at 17.2 µM (top of the series). In a few lines:
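Read-out: CCF4 FRET ratio (460 nm/530 nm) after 1 h RT dye loading, used for %activity and AC50 from titration series. Cells: Jurkat NFAT-β-lactamase/M1 line, treated with compound plus 1 uM carbachol for 5 h, 37 °C.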

Sequence of Glucocorticoid receptor (Homo sapiens) (P04150 whole entry, looked up): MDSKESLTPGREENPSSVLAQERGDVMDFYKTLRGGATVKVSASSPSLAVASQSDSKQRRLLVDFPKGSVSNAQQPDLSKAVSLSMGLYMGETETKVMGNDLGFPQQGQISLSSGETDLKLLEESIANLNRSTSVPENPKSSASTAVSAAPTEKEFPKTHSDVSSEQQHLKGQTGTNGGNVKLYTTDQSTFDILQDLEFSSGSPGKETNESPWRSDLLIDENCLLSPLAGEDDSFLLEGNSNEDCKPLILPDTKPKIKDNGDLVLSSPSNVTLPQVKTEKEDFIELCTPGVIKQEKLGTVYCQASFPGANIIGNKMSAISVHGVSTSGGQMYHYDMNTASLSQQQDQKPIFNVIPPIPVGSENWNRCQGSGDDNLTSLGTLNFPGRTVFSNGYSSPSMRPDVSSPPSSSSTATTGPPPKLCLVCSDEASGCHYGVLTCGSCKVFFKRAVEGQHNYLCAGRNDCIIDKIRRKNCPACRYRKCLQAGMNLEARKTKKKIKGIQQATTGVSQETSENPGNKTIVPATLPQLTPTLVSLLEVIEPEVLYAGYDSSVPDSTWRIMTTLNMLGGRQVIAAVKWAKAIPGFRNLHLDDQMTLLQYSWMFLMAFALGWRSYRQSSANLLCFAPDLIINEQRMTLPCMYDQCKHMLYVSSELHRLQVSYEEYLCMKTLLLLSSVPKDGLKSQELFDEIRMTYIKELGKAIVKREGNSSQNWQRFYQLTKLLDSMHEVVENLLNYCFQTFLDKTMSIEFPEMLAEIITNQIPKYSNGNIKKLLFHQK
Sequence of Cytochrome P450 1A2 (Homo sapiens) (P05177 whole entry, looked up): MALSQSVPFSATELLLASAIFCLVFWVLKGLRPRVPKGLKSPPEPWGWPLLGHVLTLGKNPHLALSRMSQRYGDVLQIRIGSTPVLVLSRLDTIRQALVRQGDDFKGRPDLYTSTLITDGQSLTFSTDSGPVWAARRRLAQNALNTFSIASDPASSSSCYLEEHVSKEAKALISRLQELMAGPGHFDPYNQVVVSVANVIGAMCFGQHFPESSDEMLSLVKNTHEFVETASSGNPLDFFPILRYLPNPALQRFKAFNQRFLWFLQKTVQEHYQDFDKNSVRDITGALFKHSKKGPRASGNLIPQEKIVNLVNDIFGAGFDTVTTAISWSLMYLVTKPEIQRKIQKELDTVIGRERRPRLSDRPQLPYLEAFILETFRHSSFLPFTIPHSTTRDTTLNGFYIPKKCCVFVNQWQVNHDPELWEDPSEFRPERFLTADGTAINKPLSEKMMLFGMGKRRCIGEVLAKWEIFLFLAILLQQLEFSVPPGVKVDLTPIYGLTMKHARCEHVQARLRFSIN

On to `CCCCOc1ccc(OCCCN2CCOCC2)cc1`, for which, in [1], the activity change, negative = inhibition was 5.36% and -1.05%. The activity, negative = inhibition in experiment [2] (at 17.2 µM (top of the series)) was -0.87% and 12.1%. Besides, the molecule was called inactive in [3].

As for `CN=C(NC#N)NCCSCc1csc(N=C(N)N)n1`, in [4], the Potency was over 46 µM.

As for `Oc1c(I)cc(Cl)c2cccnc12`, the Potency in experiment [5] is 44.2 µM (active); in experiment [6] it was 38.6 µM (active); in experiment [4] it was over 20.6 µM; in experiment [7], 31.6 µM (active); in experiment [8] it was 5.01 µM (active); in experiment [9], 31.6 µM (active). Besides, the Potency in [10] is 50.1 µM (active). Moreover, the viability change, negative = cytotoxic in experiment [11] is -84.2% (active).

Regarding `Cc1c2oc3c(C)ccc(C(=O)N[C@@H]4C(=O)N[C@H](C(C)C)C(=O)N5CCC[C@H]5C(=O)N(C)CC(=O)N(C)[C@@H](C(C)C)C(=O)O[C@@H]4C)c3nc-2c(C(=O)N[C@@H]2C(=O)N[C@H](C(C)C)C(=O)N3CCC[C@H]3C(=O)N(C)CC(=O)N(C)[C@@H](C(C)C)C(=O)O[C@@H]2C)c(N)c1=O` (I: T[dV]P[Sar][NMeV] / II: T[dV]P[Sar][NMeV]; ester I:1-I:C, II:1-II:C; linker I:N-II:N via Actinocin(9to1)), the Potency in experiment [12] is 0.00132 µM (active); in experiment [13] it was 0.0015 µM (active); in [14], 0.00102 µM (active); in experiment [15] it was over 92 µM; in experiment [5], over 92 µM; in experiment [6] it was over 92 µM. For the same molecule, the values for the Potency in experiment [10] and in experiment [16] were 0.00398 µM (active) and 0.001 µM (active), respectively. In addition, the molecule was called inactive in experiment [3]. Further, in experiment [9], the Potency result is “inactive”.

Regarding `C=CCc1ccc(O)c(OC)c1`, the Potency in experiment [12], in experiment [13], in experiment [14], in [15], in experiment [5] and in [6] was over 92 µM in each case. For the same molecule, the call in experiment [3] was inactive. Moreover, the Potency entry in experiment [7], in [8], in experiment [9], in experiment [10] and in experiment [11] was “inactive” in each case. The activity change, negative = cytotoxicity in [16] was 5.39%.

For `CN1[C@@H]2CC[C@H]1CC(OC(=O)c1c[nH]c3ccccc13)C2` (stereo not given in full), the Potency entry in [17] is “inactive”. Also, the activity, negative = inhibition in experiment [2] (at 38 µM (top of the series)) is -14.5%. For the same molecule, the call in experiment [3] was inactive.

For `C[C@@H](CN(C)C)CN1c2ccccc2Sc2ccccc21`, the activity change, negative = inhibition in experiment [1] is 82.2% [activator] (active). Besides, the activity, negative = inhibition in experiment [2] (at 17.2 µM (top of the series)) is -7.27%. Moreover, the Potency in [4] was over 20.6 µM. In experiment [3], the molecule was classed as inactive.

Turning to `Oc1c(I)cc(I)c2cccnc12`, the Potency in [4] is over 20.6 µM.

Consider `CC/C(=C(/CC)c1ccc(O)cc1)c1ccc(O)cc1`, for which the Potency was over 92 µM in experiment [12]; 21.5 µM (active) in [13]; over 92 µM in experiment [15]; over 92 µM in experiment [5]; 31.6 µM (active) in experiment [11]. The result in [3] was inactive. In experiment [7], the activity change, negative = cytotoxicity was -83.5% (active).

Take `CN1CCC(=C2c3ccccc3Sc3ccccc32)CC1`: the Potency result in [17] is “inactive”. For the same molecule, the activity change, negative = inhibition in experiment [18] was -31.6% (active). The activity, negative = inhibition in experiment [2] (at 17.2 µM (top of the series)) is -4.56%. In addition, in experiment [4], the Potency is over 20.6 µM. In addition, the molecule was called inactive in experiment [3].

(Values after PubChem BioAssay (NCATS).)
